Assay [1] is described as follows: E. coli DRC41 culture turbidity changes, primary screen, E. coli filamentation inducer project, strain DRC41, OD650, 48 h (AID 1152).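 Also: E. coli MC1000 strain DRC41 lacking acrAB efflux pump and sulA.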 To be noted: E. coli DRC41 (acrAB sulA), higher = more signal, called active from +8 up or from −8 down.
Assay [2] in a line: small-molecule binders of probe aLefty1, primary screen, biochemical, small-molecule microarray, 635/667 nm fluorescence (AID 1153).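 Also: score merges spot fluorescence with signal-to-noise ratio from the scanned slide images.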 To be noted: higher = more signal.
Assay [3] is described as follows: PSAC antagonists in infected red cells, primary screen, cell-based, P. falciparum Indochina, OD700, 1 h (AID 1154). To be noted: P. falciparum Indochina infected RBC osmotic lysis, higher = more signal, called active from +8 up or from −8 down.
Assay [4] can be described thus: PSAC antagonists in infected red cells, primary screen, cell-based, P. falciparum Indochina, OD700, 2 h (AID 1155).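 Also: lysis reports solute entry through the parasite surface anion channel PSAC; channel blockers reduce lysis of infected cells.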 To be noted: P. falciparum Indochina infected erythrocytes, osmotic lysis OD700; higher = more signal, called active from +8 up or from −8 down.
A short description of assay [5]: osmotic lysis modulators in infected erythrocytes, primary screen, PSAC antagonist project, cell-based, P. falciparum Indochina, OD700, 3 h (AID 1156). The conditions noted are these: higher = more signal, called active from +8 up or from −8 down.
Assay [6] in a line: PSAC antagonists in infected red cells, primary screen, cell-based, P. falciparum Indochina, OD700, 18 h (AID 1157). The conditions noted are these: P. falciparum Indochina infected erythrocytes, osmotic lysis OD700, 18 h; higher = more signal, called active from +8 up or from −8 down.
Assay [7] is described as follows: modulators of S6 phosphorylation in cells, primary screen, cell-based, A549, cytoblot, luminescence, serum-stimulated (AID 1158).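 Also: serum-stimulated A549 lung adenocarcinoma cells; signal is phosphorylated S6 detected by cytoblot immunostaining with HRP secondary.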 The conditions noted are these: A549 phospho-S6 cytoblot, 5 h, higher = more signal.
The target of assay [8] is NADPH oxidase 2 (Homo sapiens) (UniProt P04839). Kind of assay: NOX2-dependent H2O2 signal modulators, primary screen, NOX inhibitor project, cell-based, HEK293-NOX2, PMA-stimulated, Amplex Red fluorescence (AID 1159). Also: test concentration not given here. The conditions noted are these: 45 min, higher = more signal, called active from +8 up or from −8 down.
Assay [9] deals with NADPH oxidase 4 (Homo sapiens) (UniProt Q9NPH5). The assay can be described thus: NOX4-dependent H2O2 signal modulators, primary screen, NOX inhibitor project, cell-based, HEK293-NOX4, tetracycline-induced, Amplex Red fluorescence (AID 1160). The conditions noted are these: 45 min, higher = more signal, called active from +8 up or from −8 down.
Assay [10] concerns the target NADPH oxidase 5 (Homo sapiens) (UniProt Q96PH1). Kind of assay: NOX5-dependent H2O2 signal modulators, primary screen, NOX inhibitor project, cell-based, HEK293-NOX5, Amplex Red fluorescence (AID 1161). To be noted: HEK293-NOX5, ionomycin, 45 min, higher = more signal.
The nature of assay [11]: A549 cell viability effects, profiling panel, calcein-AM fluorescence, 48 h, basal (AID 1162). Also: test concentration not given here. The conditions noted are these: higher = more signal.
Assay [12] is described as follows: adipocyte viability effects, profiling panel, cell-based, 3T3-L1 adipocytes, calcein-AM fluorescence, 48 h, basal (AID 1163). Also: test concentration not given here. The conditions noted are these: 3T3-L1 adipocytes viability, higher = more signal.
Assay [13] is described as follows: HepG2 cell viability effects, profiling panel, calcein-AM fluorescence, 48 h, basal (AID 1164). Also: test concentration not given here. The conditions noted are these: higher = more signal.
The nature of assay [14]: MM1S cell viability effects, profiling panel, calcein-AM fluorescence, 48 h, basal (AID 1165).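 Also: viability of MM1S multiple myeloma cells under basal unstimulated conditions; test concentration not given here.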 The conditions noted are these: higher = more signal.
Assay [15] in a line: basal RPMI8226 viability, no added stimulus, profiling panel, cell-based, calcein-AM fluorescence, 48 h, PK04 Diversity Set (AID 1166).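 Also: cells grown under basal conditions without added stimulus; test concentration not given here.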 To be noted: RPMI8226 myeloma viability, higher = more signal.
A short description of assay [16]: basal HepG2 mitochondrial membrane potential changes, profiling panel, cell-based, JC-1 fluorescence, 24 h, 100 nL compound (AID 1167). Also: test concentration not given here. To be noted: higher = more signal.
Assay [17] is described as follows: basal 3T3-L1 adipocyte mitochondrial potential changes, profiling panel, cell-based, JC-1 fluorescence, 3T3-L1 adipocytes, 24 h, 100 nL compound (AID 1168). Also: test concentration not given here. The conditions noted are these: JC-1 mitochondrial fluorescence, higher = more signal, called active from +8 up or from −8 down.
A short description of assay [18]: basal RPMI8226 mitochondrial membrane potential changes, profiling panel, cell-based, JC-1 fluorescence, 24 h, 100 nL compound (AID 1169). Also: test concentration not given here. To be noted: RPMI8226 myeloma, JC-1 mitochondrial potential fluorescence, higher = more signal.
The nature of assay [19]: basal MM1S mitochondrial membrane potential changes, profiling panel, cell-based, JC-1 fluorescence, 24 h, 100 nL compound (AID 1170). Also: test concentration not given here. To be noted: higher = more signal.
Assay [20] can be described thus: A549 lung cancer cell viability effects, profiling panel, resazurin fluorescence, 24 h, PK04 Diversity Set (AID 1171). Also: test concentration not given here. To be noted: higher = more signal, called active from +8 up or from −8 down. On the technique in general: Alamar Blue is a resazurin reagent that responds to reducing activity.

Active and inactive are the calls of the source.

Sequence of NADPH oxidase 5 (Homo sapiens) (Q96PH1 whole entry, looked up): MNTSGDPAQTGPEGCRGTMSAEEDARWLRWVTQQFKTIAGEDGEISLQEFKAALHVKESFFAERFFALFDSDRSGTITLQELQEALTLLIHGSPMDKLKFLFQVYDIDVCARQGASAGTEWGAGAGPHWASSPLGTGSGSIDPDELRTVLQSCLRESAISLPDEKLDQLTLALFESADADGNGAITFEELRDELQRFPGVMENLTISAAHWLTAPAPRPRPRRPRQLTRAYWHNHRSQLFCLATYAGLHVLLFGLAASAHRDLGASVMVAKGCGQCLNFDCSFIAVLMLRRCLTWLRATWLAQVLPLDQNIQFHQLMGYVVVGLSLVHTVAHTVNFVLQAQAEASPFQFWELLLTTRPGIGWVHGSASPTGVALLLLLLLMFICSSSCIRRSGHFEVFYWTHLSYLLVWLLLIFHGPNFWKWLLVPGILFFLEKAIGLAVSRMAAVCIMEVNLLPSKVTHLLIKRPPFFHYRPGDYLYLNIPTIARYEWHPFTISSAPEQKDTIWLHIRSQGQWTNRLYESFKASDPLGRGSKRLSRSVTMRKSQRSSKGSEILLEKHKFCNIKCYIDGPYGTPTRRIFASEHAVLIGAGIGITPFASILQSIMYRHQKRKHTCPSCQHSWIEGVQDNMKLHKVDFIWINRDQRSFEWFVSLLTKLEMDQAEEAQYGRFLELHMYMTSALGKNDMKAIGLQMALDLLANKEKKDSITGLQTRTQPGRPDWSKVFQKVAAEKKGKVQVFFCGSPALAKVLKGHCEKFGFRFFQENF
Sequence of NADPH oxidase 2 (Homo sapiens) (P04839 whole entry, looked up): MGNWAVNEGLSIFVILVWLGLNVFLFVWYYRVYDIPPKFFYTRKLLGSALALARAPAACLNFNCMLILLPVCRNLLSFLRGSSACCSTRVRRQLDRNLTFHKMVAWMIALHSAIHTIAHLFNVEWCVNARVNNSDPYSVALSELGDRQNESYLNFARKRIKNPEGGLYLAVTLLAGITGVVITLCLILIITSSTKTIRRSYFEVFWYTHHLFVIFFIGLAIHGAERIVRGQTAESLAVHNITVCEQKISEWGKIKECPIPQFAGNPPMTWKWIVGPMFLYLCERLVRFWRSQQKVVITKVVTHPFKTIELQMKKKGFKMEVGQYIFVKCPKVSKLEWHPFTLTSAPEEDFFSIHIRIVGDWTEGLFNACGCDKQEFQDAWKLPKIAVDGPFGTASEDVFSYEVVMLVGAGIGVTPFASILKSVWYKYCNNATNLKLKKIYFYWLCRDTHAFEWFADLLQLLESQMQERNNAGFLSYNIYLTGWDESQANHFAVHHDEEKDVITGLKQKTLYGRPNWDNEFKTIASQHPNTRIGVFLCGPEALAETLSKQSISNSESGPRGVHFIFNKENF
Sequence of NADPH oxidase 4 (Homo sapiens) (Q9NPH5 whole entry, looked up): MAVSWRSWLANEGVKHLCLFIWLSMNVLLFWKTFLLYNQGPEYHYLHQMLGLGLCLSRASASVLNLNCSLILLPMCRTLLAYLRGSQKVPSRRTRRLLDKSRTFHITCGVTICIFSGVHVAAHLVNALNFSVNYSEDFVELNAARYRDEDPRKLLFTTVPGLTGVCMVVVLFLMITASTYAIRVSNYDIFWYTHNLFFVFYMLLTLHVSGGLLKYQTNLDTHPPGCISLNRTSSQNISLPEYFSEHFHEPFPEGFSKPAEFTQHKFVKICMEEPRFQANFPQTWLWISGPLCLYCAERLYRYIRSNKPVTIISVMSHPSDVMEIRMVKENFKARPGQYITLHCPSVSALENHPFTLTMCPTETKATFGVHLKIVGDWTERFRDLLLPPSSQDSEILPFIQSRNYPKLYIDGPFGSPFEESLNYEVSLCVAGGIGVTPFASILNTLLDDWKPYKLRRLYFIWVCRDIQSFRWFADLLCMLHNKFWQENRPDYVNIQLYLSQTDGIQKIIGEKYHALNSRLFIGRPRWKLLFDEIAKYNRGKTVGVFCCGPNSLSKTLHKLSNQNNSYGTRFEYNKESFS

Consider `C=CCNC(=O)[C@@H]1[C@H]2C(=O)O[C@H](c3ccccc3)[C@H](c3ccccc3)N2[C@H](c2ccc(O)cc2)[C@@]12C(=O)Nc1ccc(C#CCCO)cc12`, for which the z-score in assay [1] is 1.79 (inactive); in assay [3] it was 2.1 (inactive); in assay [4] it was -0.785 (inactive); in [5], -0.534 (inactive); in assay [6], -1.86 (inactive); in [7], 0.727. Besides, the z-score was 0.422 (inactive) in assay [8]; -0.449 (inactive) in [9]; 0.425 in [10]; 0.47 in [11]; 0.79 in assay [12]; -0.168 in assay [13]. Further, the z-score in assay [14] was -0.21; in [15] it was -0.719; in [16] it was -0.931; in [17], -0.296 (inactive); in assay [18], -0.456; in assay [19] it was -0.388. The z-score in assay [20] is 1.01 (inactive). The compound also showed a composite z-score in assay [2] of -0.495.
Consider `C#CCNS(=O)(=O)N(C)C`, for which the z-score in [1] is 1.14 (inactive); in assay [3] it was 0.132 (inactive); in assay [4] it was 0.262 (inactive); in assay [5] it was -0.395 (inactive); in assay [6], 0.0625 (inactive); in assay [7], 0.32. The z-score in assay [8] was -0.533 (inactive); in [9], 0.183 (inactive); in [10] it was 0.112; in assay [11] it was -0.277; in assay [12], -0.738; in assay [13], 0.759. In addition, the z-score in [14] was 0.716; in assay [15], -0.227; in [16] it was 0.563; in assay [17], 0.48 (inactive); in [18], 0.0262; in [19], -0.777. In addition, in assay [20], the z-score was 0.943 (inactive). In addition, the composite z-score in assay [2] is -0.103.
On to `C[N+](C)(C)CCCCCCNC(=O)[C@H]1C[C@H]2C(=O)N3CCC[C@H]3C(=O)N2[C@H]1c1cccc(OCCO)c1`, for which the z-score in [1] was -0.507 (inactive); in [3] it was 5.47 (inactive); in assay [4] it was 0.64 (inactive); in assay [5], -2.56 (inactive); in assay [6] it was 0.498 (inactive); in [7] it was -0.632. Also, the z-score is 1.18 (inactive) in assay [8]; 1.27 (inactive) in assay [9]; 0.865 in [10]; -0.538 in assay [11]; -1.25 in assay [12]; -0.684 in [13]. The z-score in assay [14] was 0.429; in assay [15], 0.512; in assay [16], -1.68; in assay [17] it was -0.416 (inactive); in [18], -0.173; in assay [19], -0.167. Also, in assay [20], the z-score was 0.558 (inactive). In assay [2], this compound came in with a composite z-score of 0.0683.
With `C=CCOC(=O)[C@@H]1[C@H]2C(=O)O[C@H](c3ccccc3)[C@H](c3ccccc3)N2[C@H](c2ccc(OCCOC(=O)[C@@H]3C[C@@H]4C(=O)N5CCC[C@H]5C(=O)N4[C@@H]3c3cccc(OCCO)c3)cc2)[C@@]12C(=O)Nc1ccc(I)cc12`, the z-score in assay [1] is 0.745 (inactive); in [3], 3.47 (inactive); in assay [4], 1.87 (inactive); in assay [5], 3.63 (inactive); in assay [6], 0.938 (inactive); in assay [7] it was 0.198. In addition, the z-score was 1.82 (inactive) in [8]; 1.64 (inactive) in assay [9]; 1.73 in assay [10]; -0.283 in assay [11]; 0.584 in assay [12]; -1.27 in [13]. For the same compound, the z-score was -0.16 in assay [14]; 0.583 in assay [15]; -0.853 in [16]; 0.272 (inactive) in assay [17]; -0.661 in assay [18]; -0.984 in assay [19]. Also, the z-score in [20] is 0.592 (inactive). In assay [2], this compound gave a composite z-score of -0.462.
As to `COCCOC(=O)N1C(=O)[C@@]2(c3ccccc31)[C@H](c1ccc(OCCO)cc1)N1[C@H](c3ccccc3)[C@H](c3ccccc3)OC(=O)[C@H]1[C@@H]2C(=O)NC[C@H](O)c1ccccc1`, the z-score is -0.769 (inactive) in [1]; 7.9 (inactive) in [3]; 1.94 (inactive) in assay [4]; 0.0925 (inactive) in [5]; 0.728 (inactive) in assay [6]; -0.575 in [7]. In addition, the z-score is 1.28 (inactive) in [8]; 0.989 (inactive) in assay [9]; 0.894 in [10]; -0.332 in [11]; 0.754 in assay [12]; 0.349 in assay [13]. In addition, the z-score was -0.991 in assay [14]; -2.39 in [15]; -0.32 in [16]; 0.988 (inactive) in [17]; 0.199 in assay [18]; -0.864 in assay [19]. In addition, the z-score in assay [20] is -1.16 (inactive). Further, in assay [2], the composite z-score came out at 0.643.
`O=C1O[C@H](c2ccccc2)[C@H](c2ccccc2)N2[C@H]1[C@@H](C(=O)N1CCN(c3ncccn3)CC1)[C@]1(C(=O)Nc3ccc(C#CCCO)cc31)[C@H]2c1ccccc1OCCO`: the z-score is 0.313 (inactive) in assay [1]; 2.7 (inactive) in assay [3]; 1.55 (inactive) in assay [4]; 0.561 (inactive) in [5]; 0.657 (inactive) in assay [6]; -0.673 in [7]. The z-score in [8] was 1.45 (inactive); in [9], 0.492 (inactive); in [10], 0.333; in [11], 1.09; in [12], 0.569; in assay [13] it was 0.313. The z-score is -0.445 in assay [14]; -2.95 in assay [15]; 0.308 in assay [16]; 0.488 (inactive) in assay [17]; -0.794 in assay [18]; -0.0117 in [19]. Moreover, in [20], the z-score is 1.92 (inactive). This compound also gave a composite z-score in [2] of -0.012.
In the case of `Cc1ccc(-c2cccc(=O)o2)cc1`, the z-score in assay [1] is -0.418 (inactive); in [3], 5.81 (inactive); in assay [4], 1.02 (inactive); in assay [5] it was -0.657 (inactive); in [6] it was 0.609 (inactive); in [7] it was -0.102. The z-score in assay [8] was 0.498 (inactive); in assay [9], -1.66 (inactive); in assay [10], 0.12; in [11], -0.104; in assay [12], 0.796; in assay [13] it was -0.117. Also, the z-score was 0.0881 in assay [14]; -0.774 in [15]; -1.35 in [16]; -0.263 (inactive) in assay [17]; -0.177 in [18]; -0.299 in assay [19]. In addition, the z-score in assay [20] was -0.0164 (inactive). The composite z-score in [2] was -0.237.
With `O=C1C2C=CC(C(O)c3ccc(Br)cc3)N(Nc3ccccc3)C2C(=O)N1c1ccccc1` (stereo not given), the z-score was -1.78 (inactive) in assay [1]; 8.27 (active) in assay [3]; 1.8 (inactive) in [4]; 0.244 (inactive) in assay [5]; 1.25 (inactive) in assay [6]; -0.554 in assay [7]. Also, the z-score was -1.82 (inactive) in assay [8]; -4.09 (inactive) in [9]; -2.39 in assay [10]; -1.17 in assay [11]; -1.45 in [12]; -0.5 in assay [13]. Besides, the z-score in assay [14] was -1.27; in [15], 0.134; in assay [16], -1.92; in assay [17], -0.711 (inactive); in assay [18], -0.163; in assay [19], -0.0898. The z-score in assay [20] was -0.201 (inactive). For the same compound, in assay [2], the composite z-score was found to be 0.305.
For the compound `CCCNC(=O)[C@@]1(Sc2ccc(C)cc2)CC(=O)N(Cc2ccccc2)[C@@H]1c1ccc(CO)cc1I`, the z-score in assay [1] is -0.383 (inactive); in assay [3], 6.23 (inactive); in assay [4], 0.815 (inactive); in assay [5], -0.713 (inactive); in assay [6] it was 0.206 (inactive); in [7], -0.374. Besides, the z-score in assay [8] is 1.04 (inactive); in assay [9], -1.94 (inactive); in assay [10], 1.79; in [11], -0.422; in assay [12], -0.525; in assay [13], 0.0653. Moreover, the z-score in [14] was -2.18; in [15], -2.52; in assay [16], -0.901; in assay [17] it was -0.686 (inactive); in assay [18], -0.935; in [19], -1.89. For the same compound, in assay [20], the z-score is 0.198 (inactive). The same compound registered a composite z-score in assay [2] of -0.0573.
